Results on 78 compounds are retold here after PubChem BioAssay AID492952 (Southern Research Specialized Biocontainment Screening …, 2010).

Hit rate of the full screen: of about 2,300 compounds, about 1,500 (65%) were called active. The rule behind the calls is not given here. So high a share suggests a set chosen from earlier hits. The list shows a part of the results. Results with a measured potency or affinity are listed apart.

The assay in a line: replicating M. tuberculosis growth inhibition, dose response, non-replicating M. tuberculosis project, H37Rv (AID 492952).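 Note: Mycobacterium tuberculosis grown in culture; growth inhibition read after a week of incubation; 0% = bacteria alone untreated and 100% = bacteria with high antibiotic.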 The following applies: series mostly up to 50 µM; inhibition: at the top concentration.
On to `O=C1NC(=O)N(Cc2ccco2)C(=O)/C1=C\c1cccn1CCOc1ccc(Cl)cc1`, for which the “inhibition” value was -2.12% (inactive).
In the case of `Cc1cc(Br)ccc1OCCCCN1CCC(C)CC1` it was 13.3% (inactive); in that of `CCCCCOc1ccc(CSC2=NCCN2)cc1[N+](=O)[O-]`, 3.34% (inactive).
In the case of `C=CCN(CC=C)CC(=O)Nc1ccc(S(N)(=O)=O)cc1` it was -1.05% (inactive); in that of `NC(=O)CN1CCN(C2CC(=O)N(CCc3ccccc3)C2=O)CC1` (stereo not drawn), -0.23% (inactive); in that of `COC(=O)c1cccc(COC(=O)c2cc3ccccc3oc2=O)c1`, 5.68% (inactive).
In the case of `O=C(COC(=O)C1CC2C=CC1C2)Nc1ccccc1` (stereo not drawn) it was -4.32% (inactive); in that of `CCC(C)n1c(=S)[nH]c2ccccc2c1=O` (stereo not drawn), 10.9% (inactive); in that of `O=c1oc2ccccc2c2c1nnn2CCO`, 4.47% (inactive).
In the case of `CCOC(=O)c1sc(NC(=O)CCN2CC(C)OC(C)C2)c(C(=O)OCC)c1C` (stereo not drawn), the “inhibition” value was -3.06% (inactive).
As for `OCC1(CCOc2ccccc2)CCN(Cc2cc(Cl)ccc2O)CC1`, the figure is -8.49% (inactive).
In the case of `O=[N+]([O-])c1ccc(-c2nc3ccc([N+](=O)[O-])cc3[nH]2)cc1` it was 8.42% (inactive); in that of `O=[N+]([O-])c1ccc2nc(SCc3cn4ccccc4n3)[nH]c2c1`, -0.45% (inactive).
As for `c1ccc(OCc2nn3c(-c4ccccn4)nnc3s2)cc1`, the figure is 10.3% (inactive).
Turning to `C/C(=N/NC(=O)c1cc2ccccc2cc1O)C1C(=O)c2ccccc2C1=O`, the “inhibition” value is -4.56% (inactive).
In the case of `O=C(NCC1CCCCC1)c1ccc([N+](=O)[O-])cc1` it was -4.51% (inactive).
As for `O=C(COC(=O)c1ccc(Br)o1)NC1CCCCC1`, the figure is 15.1% (inactive); as for `O=C(CCSc1ccc(Cl)cc1)NC1CCCC1`, 6.09% (inactive).
As for `Nc1c(Cl)cc(Cl)cc1C(=O)OCC(=O)N1CCCC1`, the figure is -1.22% (inactive).
Turning to `Oc1ccc2cc(Br)ccc2c1CN1CCCC1`, the “inhibition” value is -13.2% (inactive).
`CCCOC(=O)NC1CCS(=O)(=O)C1` (stereo not drawn): the “inhibition” value was -8.04% (inactive).
As for `CCCCN(C/C=C/c1ccccc1OC)Cc1ccccc1`, the figure is 4.31% (inactive); as for `CCOC(=O)C1CCN(Cc2ccc(-c3ccccc3)cc2)CC1`, -1.35% (inactive); as for `CC(C)N=C1SC(CC(=O)Nc2ccccc2)C(=O)N1C(C)C` (stereo not drawn), -8.82% (inactive).
As for `O=C(COC(=O)c1ccccc1Br)Nc1ccccc1F`, the figure is 9.48% (inactive).
As for `CCOC(=O)C1=C(C)NC(=O)NC1c1ccc(-c2ccc(F)cc2)o1` (stereo not drawn), the figure is 10.4% (inactive).
Take `Fc1ccc(-c2nnc(-c3ccc(F)cc3)o2)cc1`: the “inhibition” value was -2.38% (inactive).
As for `CCC(=O)c1ccc(OC(=O)c2ccc(Br)o2)cc1`, the figure is 9.11% (inactive); as for `CCC(C)(C)NC(=O)c1ccc(Br)o1`, -1.76% (inactive); as for `O=C(NC1CCCC1)c1nc2c(nnn2Cc2cccc(Cl)c2)c(=O)[nH]1`, 18.1% (inactive).
In the case of `NC(=O)c1cccnc1Nc1cccc(F)c1` it was 4.49% (inactive); in that of `COc1ccc(O)c(C(=O)CC(=O)c2ccc(F)cc2)c1`, 23.9% (inactive).
As for `c1ccc(-c2noc(CC3CCCCC3)n2)nc1`, the figure is -1.22% (inactive); as for `Sc1oc(-c2ccccc2)cc1C=Nc1ccccc1`, 0.97% (inactive).
With `COc1ccc(NC(=O)CO/N=C2/CCCc3nonc32)c(OC)c1`, the “inhibition” value was -3.53% (inactive).
As for `O=C(N/N=C/c1cc(Br)cc(Br)c1O)c1cccc(N2CCCC2=O)c1`, the figure is 3.22% (inactive); as for `O=C(N/N=C/c1ccccc1O)c1cccc(C(F)(F)F)c1`, 14.5% (inactive); as for `O=C(COC(=O)c1ccccc1)NC12CC3CC(CC(C3)C1)C2`, -0.01% (inactive).
In the case of `CCCNC(=O)OCC12CC3CC(CC(C3)C1)C2` it was -7.66% (inactive); in that of `CCCCCCCC(=O)N/N=C(\C)c1ccc(O)cc1O`, -8.78% (inactive); in that of `CSC1=N/C(=C\c2ccc(Br)o2)C(=O)S1`, 5.39% (inactive).
With `CC(=O)Nc1cccc(-c2nc3ccccc3c(=O)o2)c1`, the “inhibition” value is 7.03% (inactive).
As for `O=C(NNC1CC(=O)N(c2ccccc2)C1=O)c1ccco1` (stereo not drawn), the figure is -0.27% (inactive); as for `O=C(N/N=C/c1cn[nH]c1-c1ccccc1)c1ccco1`, 1.45% (inactive).
As for `N[C@@H](Cc1ccccc1)c1nnc(SC/C=C/c2ccccc2)o1`, the figure is 7.63% (inactive).
As for `O=C(NCCc1ccccc1)c1nc(-c2cccs2)no1`, the figure is 2.65% (inactive).
Turning to `O=[N+]([O-])c1cncc([N+](=O)[O-])c1Nc1cccc(O)c1`, the “inhibition” value was 28.7% (inactive).
In the case of `O=S(=O)(NCc1cccnc1)c1ccc(Cl)c(Cl)c1Cl` it was -3.75% (inactive); in that of `Clc1ccc(SCCOCCN2CCc3ccccc3C2)cc1`, 4.11% (inactive); in that of `Clc1ccc(OCCCCN2CCc3ccccc3C2)cc1`, 15.9% (inactive).
As for `CC1=NN(C(=O)c2ccccc2)C(O)(c2ccc(Br)cc2)C1` (stereo not drawn), the figure is 27.1% (inactive); as for `CC1=NN(C(=O)c2ccccc2Cl)C(O)(c2ccccc2)C1` (stereo not drawn), 1.28% (inactive).
In the case of `CCc1ccc(N2C(=O)CC(N3CCC(C(=O)OC)CC3)C2=O)cc1` (stereo not drawn) it was 0.16% (inactive); in that of `COc1ccc(OC(=O)C2CC(=O)N(c3ccc(C)cc3)C2)cc1` (stereo not drawn), 25.1% (inactive); in that of `CCCCCCOc1ccc(N2C(=O)CC(N3CCN(C(=O)c4ccco4)CC3)C2=O)cc1` (stereo not drawn), -5.2% (inactive).
In the case of `CCOc1ccc(N2CC(=O)Nc3ccccc3NCC2=O)cc1`, the “inhibition” value is 5.63% (inactive).
As for `CCCOc1ccc(N2C(=O)CC(N3CCCC(C(=O)N4CCCC4)C3)C2=O)cc1` (stereo not drawn), the figure is -0.96% (inactive); as for `C#CCOc1coc(COC(=O)c2ccccc2)cc1=O`, -6.59% (inactive).
Take `CSC1=N/C(=C\c2ccc3c(c2)OCO3)C(=O)S1`: the “inhibition” value was -2.2% (inactive).
In the case of `O=C1CC(N2CCC(c3nc4ccccc4o3)CC2)C(=O)N1` (stereo not drawn) it was -3.04% (inactive); in that of `NC(=O)/C(=N\OC(=O)c1ccco1)c1nc(-c2ccc(Br)cc2)cs1`, 7.99% (inactive).
As for `Cc1[nH]n(-c2ccccc2)c(=O)c1C=Nc1cnc2ccccc2c1`, the figure is 0.8% (inactive); as for `C/C(=N\NC(=O)CCc1ccccc1)C1C(=O)c2ccccc2C1=O`, 2.42% (inactive); as for `CC(C)(C)c1ccc(S(=O)(=O)NNC(=O)c2cc3ccccc3[nH]2)cc1`, -2.17% (inactive).
As for `Cc1ccc(S(=O)(=O)NCc2ccc(C(=O)NCCCN3CCC(Cc4ccccc4)CC3)cc2)cc1`, the figure is 8.86% (inactive).
On to `CN(C)CCC(=O)N1c2ccccc2Sc2ccc(C(F)(F)F)cc21`, for which the “inhibition” value is -0.36% (inactive).
As for `Oc1ccc(Br)cc1-c1ccn[nH]1`, the figure is 11.7% (inactive); as for `CC(NC(=O)c1cc2ccccc2oc1=O)c1ccccc1` (stereo not drawn), 2.61% (inactive).
In the case of `Cc1ccc(C(C)NC(=O)c2cc3ccccc3oc2=O)cc1C` (stereo not drawn) it was -6.44% (inactive).
As for `O=C(NC1CCOc2ccccc21)c1ccc(Cl)nc1` (stereo not drawn), the figure is -5.08% (inactive).
With `CCOc1ccc(NC(=O)COc2ccc3c(c2)OCO3)cc1`, the “inhibition” value is 11% (inactive).
In the case of `O=C(Nc1ccc([N+](=O)[O-])cc1)c1ccc(Cn2cc([N+](=O)[O-])cn2)cc1` it was -2.2% (inactive); in that of `C=CCOc1ccc(CNCCO)cc1OCC`, 6.25% (inactive); in that of `CC(C)(C)c1cc(CN2CCN(CCO)CC2)cc(C(C)(C)C)c1O`, 2.66% (inactive).
On to `CCn1c(O)c(C(=O)CC2NCCc3ccccc32)c(=O)n(CC)c1=S` (stereo not drawn), for which the “inhibition” value is 5.15% (inactive).
As for `Cc1ccc2nc(NC(=O)COC(=O)c3ccc(Br)o3)sc2c1`, the figure is -1.01% (inactive); as for `Cc1ccc(CNC(=O)c2cnccn2)cc1`, -4.77% (inactive); as for `O=C(NNc1nc2ccccc2s1)Nc1ccc(F)cc1`, -2.93% (inactive).
